VACV Venus inh = qHTS for Stage-Specific Inhibitors of Vaccinia Orthopoxvirus: Venus Reporter Primary qHTS. 330,000 tested, 0.46% active. Vaccinia virus Venus reporter expression, fluorescence. Potency, µM (highest dose often 36.5 µM), actives largely listed as inhibitors; calls by dose curve; tested in A549 cells; further: nearly all actives have a fitted effect of over 30% in size
HCMV inh = qHTS Assay for inhibitors of the human cytomegalovirus (HCMV); HFF cells, HCMV-luciferase reporter, 72 h; hits give low values; activity change, negative = inhibition, % at 57.5 µM; 410,000 tested, 4.5% active; AID 1259415, 2018; in the data active means activity change below about -60%; inconclusive means no clear call, values can overlap the other calls; inactive means above about -39%
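After 16 h attachment at 37C, HFF cells received test compound and HCMV-luciferase (1 PFU/cell); reporter luminescence read 72 h later, data normalized against buffer-only and known inhibitor Salinomycin.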
FMDV inh = High Throughput Screening for Foot and Mouth Disease Virus Antivirals; 410,000 tested, 1.2% active; FMDV antiviral cell-based qHTS; AID 1159524, 2015; Potency, µM (highest dose often 57.9 µM), usual class: inhibitors; calls by dose curve; tested in HEK293T cells; further: read-out not given here; nearly all actives have a fitted effect of over 45% in size
Vaccinia mCherry = qHTS for Stage-Specific Inhibitors of Vaccinia Orthopoxvirus: mCherry Reporter Primary qHTS; AID 720579, 2013; Vaccinia virus mCherry reporter infection, fluorescence; 310,000 tested, 0.63% active; Potency, µM (series often up to 36.5 µM), hits mostly inhibitors; calls by dose curve; tested in A549 cells; further: nearly all actives have a fitted effect of over 35% in size
HCV inhibitor = qHTS Assay for Inhibitors of Hepatitis C Virus (HCV) | Huh7.5.1 HCVcc-Cre infection, luciferase reporter, 44 h | Potency, µM (highest dose often 41.8 µM), usual class: inhibitors | 340,000 tested, 3.4% active; active means well fitted inhibition curve with a large enough effect; inconclusive means small, poorly fitted or top-dose-only effect, or another doubt; inactive means no such curve, though single readings can be large or run the other way
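After 44 h co-culture of compound, cells and HCVcc-Cre (~0.5 moi), substrate is added for 15 min at room temperature and luciferase measured over 15 sec. Cells were seeded at 1,000/well and pre-cultured 4 h.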
Large screens that a line does not name were inactive. Only some compounds are listed: those with a hit (about 7.3% of all), similar ones and a draw of the others.

CCOC(=O)c1ccc(NS(=O)(=O)c2cc(-c3onc(C)c3C)ccc2C)cc1	none (no result: HCV inhibitor)
COC(=O)[C@]12CCCCC=C1N(Cc1ccc(Cl)cc1Cl)C(=O)[C@H](CC(=O)N1CCN(C(=O)c3ccco3)CC1)C2	HCMV inh inconclusive (no result: HCV inhibitor)
COC(=O)Nc1ccc(S(=O)(=O)Nc2ccc(O)cc2)cc1	HCMV inh -67, HCV inhibitor inconclusive (no result: FMDV inh)
O=C(N/N=C/c1cc(Cl)ccc1O)c1ccccc1Br	HCMV inh -100, HCV inhibitor inconclusive (no result: VACV Venus inh, Vaccinia mCherry)
O=C(Nc1cccc(C(F)(F)F)c1)Nc1cccs1	VACV Venus inh inconclusive, HCMV inh -80 (no result: HCV inhibitor)
C=CCn1c2ccccc2c2nnc(SCC(=O)Nc3cc(C)on3)nc21	HCV inhibitor inconclusive (no result: Vaccinia mCherry)
COc1ccc2nc(N)sc2c1	none
CC(C)(C)C1CCc2nc(NC(=O)c3cccc(Cl)c3)sc2C1 (configuration not stated)	HCMV inh -90, FMDV inh 2µM (no result: HCV inhibitor)
Cc1n[nH]c(=S)n1Cc1ccccc1	HCMV inh -82
COc1ccc(NC(=O)COc2ccc(N(C)S(=O)(=O)c3ccc(Cl)cc3)cc2)cc1	HCV inhibitor 11µM (no result: VACV Venus inh, Vaccinia mCherry)
CCN(CC)S(=O)(=O)c1ccc(NCCCn2ccnc2)c([N+](=O)[O-])c1	HCMV inh -62.2
Cc1nn2c(c1-c1ccc(Cl)cc1)N=C(c1ccco1)CC2c1ccccc1 (configuration not stated)	HCMV inh inconclusive, Vaccinia mCherry inconclusive, HCV inhibitor 2.51µM
CN1C(=O)C(C)(C)c2cc(S(=O)(=O)NCc3ccc(C(=O)Nc4ccc(Cl)cc4)cc3)ccc21	HCMV inh inconclusive, FMDV inh 32µM (no result: HCV inhibitor)
COc1ccc(C(=O)N=C2SC3CS(=O)(=O)CC3N2c2ccc(N(C)C)cc2)cc1OC (configuration not stated)	none (no result: VACV Venus inh, Vaccinia mCherry)
Cc1ccc(-c2nnc(Nc3ccc(Cl)c(Cl)c3)c3ccccc23)cc1S(=O)(=O)NCCO	HCMV inh -90.5, Vaccinia mCherry inconclusive (no result: HCV inhibitor)
O=C(Nc1cccc(S(=O)(=O)Nc2ccc(Cl)cc2)c1)c1cc2c(s1)CCCC2	VACV Venus inh inconclusive, HCMV inh -75, Vaccinia mCherry inconclusive, HCV inhibitor 11µM
O=C(Nc1ccccc1SCC1CSc2nc3ccccc3c(=O)n21)c1cccc(Cl)c1 (configuration not stated)	HCMV inh -96 (no result: Vaccinia mCherry)
Cc1ncc2c(c1CNC(=O)c1ccccc1F)CCN(C(=O)c1csc(-c3cccs3)n1)C2	none (no result: HCMV inh, HCV inhibitor)
CCN(C(=O)c1cc2c(=O)[nH]c3ccc(C)cc3c2s1)c1ccc(OC)cc1	HCV inhibitor inconclusive
Nc1cc(S(=O)(=O)N2CCCCC2)ccc1Oc1ccccc1	HCV inhibitor inconclusive (no result: VACV Venus inh, Vaccinia mCherry)
COC(=O)c1ccc(C(=O)NCC2Cc3cccc(-c4ccc(C(=O)OC)cn4)c3O2)cc1 (configuration not stated)	none (no result: HCMV inh, HCV inhibitor)
Cc1ccc(NS(=O)(=O)c2ccc(C(=O)N3CCN(c4ncccn4)CC3)cc2)cc1	VACV Venus inh inconclusive, HCMV inh -77.2, FMDV inh inconclusive, HCV inhibitor inconclusive
COc1ccc(-c2csc(Nc3cc(C)ccn3)n2)cc1C	HCMV inh inconclusive, HCV inhibitor 12.6µM (no result: VACV Venus inh, Vaccinia mCherry)
CCOC(=O)C1=C(C)NC(=O)NC1c1ccc(-c2ccccc2F)o1 (configuration not stated)	HCMV inh -61, FMDV inh inconclusive, HCV inhibitor inconclusive
COc1cc(C)c(NC(=O)COc2cccc3c2OC(C)(C)C3)cc1OC	FMDV inh inconclusive, HCV inhibitor 10µM (no result: VACV Venus inh, HCMV inh, Vaccinia mCherry)
COC(=O)c1ccc(-n2c(C)cc(C(=O)CSc3ccc(NC(C)=O)cc3)c2C)cc1	FMDV inh inconclusive
Cc1ccc(Cl)cc1N1CCN(C(=O)CN2C(=O)CSc3c2c(C)nn3-c2ccccc2)CC1	none (no result: HCV inhibitor)
O=C(NCCc1nc2ccccc2n1CCCOc1ccccc1Cl)C1CCCCC1	VACV Venus inh inconclusive (no result: HCMV inh, FMDV inh, HCV inhibitor)
Oc1ccccc1C1=NN(c2ccccc2)C(c2ccc(F)cc2)C1 (configuration not stated)	HCMV inh -73.7
NC(=S)N/N=C\c1c(OCc2ccccc2Cl)ccc2ccccc12	VACV Venus inh inconclusive, HCMV inh -97, FMDV inh inconclusive, Vaccinia mCherry inconclusive, HCV inhibitor 7.9µM
CNNC	none (no result: HCMV inh, HCV inhibitor)
O=C(C(=O)N1CCN(C(=O)c2ccco2)CC1)c1ccccc1	none (no result: HCV inhibitor)
CC(=O)N1CCc2cc(S(=O)(=O)N3CCc4ccccc43)ccc21	VACV Venus inh inconclusive, HCMV inh -68, FMDV inh inconclusive, HCV inhibitor inconclusive
CNC(=S)N/N=C(\C)c1ccccc1	HCMV inh -96.8
CCc1ccccc1NC(=O)C(=O)NCCCN1CCOCC1	none (no result: HCV inhibitor)
Nc1c(Cl)cc(C2=NCCn3c2c2ccc([N+](=O)[O-])cc2[n+]3[O-])cc1Cl	VACV Venus inh inconclusive, HCMV inh inconclusive, Vaccinia mCherry inconclusive, HCV inhibitor 10µM
COc1ccc(Nc2nc3ccccc3c3nnc(C)n23)cc1Cl	none (no result: HCV inhibitor)
O=C(NCc1ccc(F)cc1)C(=O)NCC1CCCN1S(=O)(=O)c1ccccc1 (configuration not stated)	none
S=C(Nc1ccc(Cl)cc1Cl)NC1CCN(Cc2ccccc2)CC1	VACV Venus inh inconclusive, HCMV inh inconclusive, HCV inhibitor inconclusive
COc1c2ccccc2nc2occc12	none (no result: HCMV inh, HCV inhibitor)
CCC[C@H]1[C@@H](NS(=O)(=O)Cc2ccccc2)CC[C@@]23CCCN2C(=O)CCC[C@@H]13	none (no result: VACV Venus inh, FMDV inh, Vaccinia mCherry, HCV inhibitor)
CCOC(=O)c1cc(-c2ccc(F)cc2)n(CCC(=O)NCCc2ccc(C)cc2)c1C	none (no result: HCV inhibitor)
CC1CC(C)CN(c2ccc(C(=O)NCc3ccc4c(c3)OCO4)cc2[N+](=O)[O-])C1 (configuration not stated)	HCMV inh -62, HCV inhibitor inconclusive
CN1/C(=C\C(=O)Nc2cccc(Cl)c2)C(C)(C)c2ccccc21	HCMV inh inconclusive, HCV inhibitor 32µM
CCOC(=O)c1sc(NC(=O)CSc2nnc(Cc3ccccc3)o2)c(C(=O)OCC)c1C	HCV inhibitor 6.3µM (no result: VACV Venus inh, Vaccinia mCherry)
Clc1ccc(Cn2cc3c(n2)-c2cc4ccccc4n2C3)cc1	none (no result: HCMV inh, FMDV inh, HCV inhibitor)
CCOc1cc(N2CCOCC2)c(OCC)cc1NC(=O)c1cc(C)cc(C)c1	FMDV inh inconclusive, HCV inhibitor 3.5µM
CCOc1cc(CNC(=O)c2ccc3c(c2)nc2n3CCCCC2)ccc1OC	none (no result: HCV inhibitor)
CCN(CC(=O)Nc1ccccc1C(F)(F)F)C(=O)CCS(=O)(=O)c1ccc(Cl)cc1	Vaccinia mCherry inconclusive
CC(OC(=O)c1c2c(nc3ccccc13)/C(=C\c1ccc3c(c1)OCO3)CCC2)C(=O)Nc1ccc(S(N)(=O)=O)cc1 (configuration not stated)	HCV inhibitor inconclusive (no result: HCMV inh)
CN(C)CCNC(=O)C(=O)NCC1OCCN1S(=O)(=O)c1cc(F)ccc1F (configuration not stated)	HCMV inh -61.0
CCCOc1ccc(-c2nonc2NC(=O)c2cc(OC)c(OC)c(OC)c2)cc1OCCC	HCMV inh -76 (no result: HCV inhibitor)
COc1ccc(C(=O)c2c3ccc([N+](=O)[O-])cc3[n+]([O-])n2CCCC(N)=O)cc1	VACV Venus inh inconclusive, Vaccinia mCherry inconclusive, HCV inhibitor inconclusive
CC1(C(=O)NS(=O)(=O)c2cccs2)CCN1C(=O)C1CCCCC1 (configuration not stated)	none (no result: HCV inhibitor)
COc1ccc2nc(NC(=O)CN3C(=O)NC4(CCCCC4)C3=O)sc2c1	Vaccinia mCherry inconclusive, HCV inhibitor inconclusive
CCCCCCn1c(SCC(=O)Nc2cc(C)on2)nc2ccccc2c1=O	HCMV inh -63, HCV inhibitor inconclusive (no result: VACV Venus inh, Vaccinia mCherry)
